14 compounds from PubChem BioAssay (NCI) can be followed below.

Test systems include HCT-15 colon; HT29 colon; SNB-75 CNS; SNB-19 CNS; U251 CNS; PC-3 prostate; SK-MEL-5 melanoma; UACC-62 melanoma; LOX IMVI melanoma; SK-MEL-28 melanoma.
Common to all, as to assay: NCI-60 one-dose screen, 48 h (100 = growth as untreated, 0 = no growth, -100 = all killed)
What all share (settings): 10 µM unless noted

Molecules are shown by their SMILES. Compounds without any hit were thinned out: in the full panel of roughly 83,000, 20% have a hit.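 How to read the values: 0–100, growth inhibition (40 = 60% inhibited); 0, no net growth; -100 to 0, cell death (-40 = 40% of starting cells died; -100 = all dead).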 Unmarked numbers belong to inactive results. Active and inactive are the calls of the source. Rule for the calls: active = growth percent below 10; inactive = the rest.

With `COc1cccc(NC(=O)OC(C)C)c1`, the growth with HCT-15 colon was 96.3%; with HT29 colon, 105%; in the assay on SNB-75 CNS, 96.7%; in the assay with SNB-19 CNS it was 116%; in the assay with U251 CNS, 94.9%; with PC-3 prostate it was 93.5%. Besides, the growth in the assay with SK-MEL-5 melanoma was 109%; in the assay on UACC-62 melanoma, 108%; in the assay with LOX IMVI melanoma, 102%; in the assay on SK-MEL-28 melanoma, 108%.
For `CC(=O)N1N=C(C2C(=O)N(C)C(=O)N(C)C2=O)CC1c1ccccc1C(=O)O` (stereo not given), the growth was 110% in the assay on HCT-15 colon; 98.9% in the assay with HT29 colon; 95% in the assay on SNB-75 CNS; 106% with SNB-19 CNS; 104% in the assay on U251 CNS; 95.4% in the assay on PC-3 prostate. For the same compound, the growth is 107% in the assay on SK-MEL-5 melanoma, 100% in the assay on UACC-62 melanoma, 99.1% in the assay on LOX IMVI melanoma and 112% with SK-MEL-28 melanoma.
As for `O=C(/C=C/c1ccccc1Br)c1cccc(OCCCCOc2cccc(C(=O)/C=C/c3ccccc3Br)c2)c1`, the growth in the assay with HCT-15 colon is 81.6%; with HT29 colon, 89.3%; in the assay on SNB-75 CNS, 79.7%; with SNB-19 CNS it was 90.8%; in the assay with U251 CNS it was 77%; with PC-3 prostate, 92%. Moreover, the growth in the assay with SK-MEL-5 melanoma is 98.7%; with UACC-62 melanoma, 78.8%; in the assay on LOX IMVI melanoma it was 86.4%; with SK-MEL-28 melanoma it was 102%.
Turning to `C=C1C(=O)O[C@H]2[C@H]1CC/C(COC(=O)NCc1ccc(Cn3c(=O)sn(CCCl)c3=O)cc1)=C\CC[C@@]1(C)O[C@@H]21`, the growth was 27.6% with HCT-15 colon; 15.1% in the assay on HT29 colon; 85.5% in the assay with SNB-75 CNS; 99% in the assay on SNB-19 CNS; 78.7% with U251 CNS; 78.7% in the assay with PC-3 prostate. For the same compound, the growth was 81.7% in the assay on SK-MEL-5 melanoma, 69.5% in the assay with UACC-62 melanoma, 60.8% with LOX IMVI melanoma and 64.3% in the assay with SK-MEL-28 melanoma.
With `CC(C)c1nc2ccccc2n1CC(=O)N/N=C/c1cccc(O)c1`, the growth is 104% in the assay on HCT-15 colon; 104% in the assay on HT29 colon; 94.1% in the assay on SNB-75 CNS; 91.8% in the assay with SNB-19 CNS; 103% in the assay with U251 CNS; 87.9% in the assay with PC-3 prostate. Besides, the growth is 100% in the assay on SK-MEL-5 melanoma, 86.3% with UACC-62 melanoma, 99.6% with LOX IMVI melanoma and 97.2% in the assay with SK-MEL-28 melanoma.
As to `CCCCCCCOc1cccc(/C=C2\N=C3SCCCN3C2=O)c1`, the growth with HCT-15 colon is 87.5%; with HT29 colon, 88.9%; in the assay with SNB-75 CNS, 91.2%; with SNB-19 CNS, 92.8%; in the assay on U251 CNS, 91.1%; in the assay on PC-3 prostate, 85.3%. Also, the growth with SK-MEL-5 melanoma is 90.1%; in the assay on UACC-62 melanoma it was 79.6%; with LOX IMVI melanoma it was 96.2%; in the assay with SK-MEL-28 melanoma it was 100%.
Regarding `COc1cc(C2CC(c3ccc(Cl)cc3)=NN2C(C)=O)ccc1Oc1ccnc2cc(Cl)ccc12` (stereo not given), the growth with HCT-15 colon is 91.9%; in the assay on HT29 colon, 28.2%; in the assay with SNB-75 CNS, 33.2%; in the assay with SNB-19 CNS, 70.7%; with U251 CNS, 43.8%; with PC-3 prostate, 58.3%. The growth with SK-MEL-5 melanoma is 67.8%; with UACC-62 melanoma it was 60.5%; with LOX IMVI melanoma, 37.9%; with SK-MEL-28 melanoma, 55.1%.
As for `N=c1nc(N2CCCCC2)cc(N)n1O`, the growth is 97% in the assay on HCT-15 colon; 107% in the assay on HT29 colon; 93.5% with SNB-75 CNS; 99.8% with SNB-19 CNS; 101% in the assay on U251 CNS; 103% with PC-3 prostate. In addition, the growth is 94.8% in the assay with SK-MEL-5 melanoma, 104% in the assay on UACC-62 melanoma, 110% with LOX IMVI melanoma and 111% in the assay on SK-MEL-28 melanoma.
For the compound `CC1OC(n2c3ccccc3c3c4c(c5c6ccccc6[nH]c5c32)C(=O)N(CCN[C@H]2CCC[C@@H]2N)C4=O)CC(O)C1O` (stereo not given in full), the growth is 82.6% in the assay with HCT-15 colon; 12.9% with HT29 colon; 24.1% with SNB-75 CNS; 17% in the assay on SNB-19 CNS; 14.5% in the assay on U251 CNS; 16.8% with PC-3 prostate. Further, the growth in the assay on SK-MEL-5 melanoma was 23.7%; in the assay on UACC-62 melanoma, 42.1%; in the assay with LOX IMVI melanoma it was 20.3%; with SK-MEL-28 melanoma, 68.6%.
With `COc1cccc(N2CCN(c3ncnc4cc[nH]c34)CC2)c1`, the growth in the assay on HCT-15 colon was 83%; in the assay with HT29 colon, 73.2%; with SNB-75 CNS, 84%; in the assay on SNB-19 CNS, 66.2%; in the assay on U251 CNS, 66.9%; in the assay with PC-3 prostate, 53%. Further, the growth in the assay with SK-MEL-5 melanoma was -0.321% (active); in the assay on UACC-62 melanoma, 58.8%; in the assay on LOX IMVI melanoma it was 51.6%; in the assay on SK-MEL-28 melanoma it was 80.8%.
Consider `CCCCCCCCN=C(NCCCCCCCC)SCc1cccc2ccccc12`, for which the growth in the assay with HCT-15 colon is -78.1% (active); in the assay on HT29 colon, -24.4% (active); in the assay with SNB-75 CNS it was -88.4% (active); with SNB-19 CNS it was -88.4% (active); with U251 CNS it was -98.7% (active); in the assay on PC-3 prostate it was -93.2% (active). The growth with SK-MEL-5 melanoma is -95.3% (active); with UACC-62 melanoma, -82.2% (active); in the assay with LOX IMVI melanoma, -96% (active); in the assay on SK-MEL-28 melanoma, -87.8% (active).
In the case of `C#Cc1cccc(Nc2nc3cc([N+](=O)[O-])ccc3nc2Nc2ccc(O)cc2)c1`, the growth is 0.208% (active) in the assay on HCT-15 colon; -80.7% (active) with HT29 colon; 43.8% with SNB-75 CNS; 23.3% in the assay on SNB-19 CNS; 2.57% (active) with U251 CNS; 2.88% (active) with PC-3 prostate. Moreover, the growth was 47.1% with SK-MEL-5 melanoma, -15.9% (active) in the assay with UACC-62 melanoma, -87.5% (active) with LOX IMVI melanoma and 21.5% with SK-MEL-28 melanoma.
As to `Cc1cc(-c2ccc(N=Nc3c(S(=O)(=O)O)cc4cc(S(=O)(=O)O)cc(O)c4c3O)c(C)c2)ccc1N=Nc1c(S(=O)(=O)O)cc2cc(S(=O)(=O)O)cc(O)c2c1O`, the growth in the assay with HCT-15 colon is 109%; in the assay with HT29 colon it was 103%; in the assay with SNB-75 CNS, 82.4%; with SNB-19 CNS it was 106%; with U251 CNS it was 101%; in the assay on PC-3 prostate, 93.6%. In addition, the growth with SK-MEL-5 melanoma was 101%; in the assay with UACC-62 melanoma, 114%; in the assay on LOX IMVI melanoma, 107%; in the assay on SK-MEL-28 melanoma, 110%.
Consider `C=CC(=O)N1CN(C(=O)C=C)CN(C(=O)C=C)C1`, for which the growth in the assay with HCT-15 colon is 3.65% (active); in the assay on HT29 colon, 26.2%; in the assay on SNB-75 CNS it was 60%; in the assay on SNB-19 CNS it was 107%; in the assay with U251 CNS, 88.9%; in the assay on PC-3 prostate it was 90.8%. Also, the growth was 71.5% in the assay on SK-MEL-5 melanoma, 74.3% with UACC-62 melanoma, 71.4% in the assay with LOX IMVI melanoma and 72.7% in the assay with SK-MEL-28 melanoma.
